Compound activity: PubChem BioAssay, National Center for Advancing Translational Sciences (NCATS)
NPR1 antag – human Npr1 receptor antagonism; Potency, µM (highest dose often 46.3 µM), without a hit: top-dose activity change, negative = inhibition, most hits filed as inhibitors; P16066; 1.6% of 76,000 active; HEK293 hNpr1 GloSensor cGMP, ANP-stimulated luminescence; calls by dose curve; further: on the % scale 0 is the no-effect control and ±100 the full control effect; nearly all actives have a fitted effect of over 60% in size
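Compound pre-incubated 30 min at room temperature on GloSensor-loaded HEK293 cells stably carrying hNpr1 and the pGS-40F cGMP biosensor. Stimulation uses hNppA at 0.1 nM final; luminescence is taken at baseline and 20 min post-agonist.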
3T3 cytotox – kills NIH 3T3 cells | NIH 3T3 viability, CellTiter-Glo ATP luminescence, 48-72 h | Potency, µM (top dose mostly 96.7 µM), inactives show at the top dose activity change, negative = cytotoxicity, hits mostly inhibitors | 4.3% of 94,000 active | AID 1345082; further: on the % scale 0 is the no-effect control and ±100 the full control effect; nearly all actives have a fitted effect of over 55% in size
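Viability of NIH 3T3 cells after 48 or 72 hr compound treatment at 37 °C was assessed by CellTiter-Glo, with luminescence imaged following a 10 min room-temperature step.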
GPT2 inhibitor – blocks human glutamate pyruvate transaminase 2; AID 1671188; Q8TD30; 0.25% of 100,000 active; Potency, µM (highest dose often 57.7 µM), without a hit: at the top dose activity change, negative = inhibition, usual class: inhibitors; Recombinant GPT2, coupled pyruvate oxidase/HRP Amplex Red fluorescence; further: on the % scale 0 is the no-effect control and ±100 the full control effect; nearly all actives have a fitted effect of over 60% in size
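Recombinant GPT2 (10ng/uL) with 250uM a-KG and 2mM L-alanine, 30 min at room temperature, in HEPES pH 7.5 buffer. Pyruvate detected by pyruvate oxidase/HRP/Amplex Red fluorescence after 30 min in the dark; AOA (50uM) as positive control.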
FLuc inh – blocks purified firefly luciferase enzyme activity | purified P. pyralis luciferase, luminescence, biochemical | Potency, µM (titrated, usually from 115 µM), usual class: inhibitors | 2.5% of 76,000 active | AID 1347043; further: on the % scale 0 is the no-effect control and ±100 the full control effect; nearly all actives have a fitted effect of over 65% in size
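Purified P. pyralis luciferase (10nM final) in 50mM Tris acetate pH 7.5, 10mM Mg acetate, 0.01% Tween-20, 0.05% BSA with 10uM D-luciferin and 10uM ATP. Compounds titrated qHTS. Luminescence imaged on CCD.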
HEK cytotox – kills HEK 293 cells; 6.6% of 94,000 active; Potency, µM (highest dose often 115 µM), for inactives: top-dose activity change, negative = cytotoxicity, most hits filed as inhibitors; HEK 293 viability, ATP luminescence (CellTiter-Glo), 48-72 h; further: on the % scale 0 is the no-effect control and ±100 the full control effect; nearly all actives have a fitted effect of over 60% in size
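Cytotoxicity was scored by loss of ATP-coupled luminescence (CellTiter-Glo) in HEK 293 cells. Compound treatment ran 48 or 72 hr at 37 degree Celsius, 5% CO2, 95% humidity.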
NPR1 antag cnf – confirmation of human Npr1 natriuretic peptide receptor antagonists | 76% of 1,400 active | HEK293 hNpr1 cGMP GloSensor luminescence, ANP-stimulated | Potency, µM (top dose mostly 57.6 µM), inactives show top-dose activity change, negative = inhibition, actives largely listed as inhibitors | shares compounds with NPR1 antag | AID 1347044; calls by dose curve; further: nearly all actives have a fitted effect of over 70% in size
NPR2 antag – hNpr2 antagonism, selectivity versus Npr1; shares compounds with NPR1 antag; HEK293 hNpr2 GloSensor cGMP luminescence, CNP-stimulated; Potency, µM (series often up to 57.6 µM), without a hit: top-dose activity change, negative = inhibition, usual class: inhibitors; 67% of 1,400 active; AID 1347046; calls by dose curve; further: nearly all actives have a fitted effect of over 70% in size
FLuc counter – counter-screen for Npr1 antagonists: firefly luciferase inhibitors. shares compounds with NPR1 antag. purified FLuc enzyme, luminescence, Km substrate. Potency, µM (top dose mostly 57.6 µM), for inactives: at the top dose activity change, negative = inhibition, actives largely listed as inhibitors. 0.7% of 1,400 active; further: 0% is about no effect
GloSensor cGMP – reduces cGMP signal in GloSensor control cells; shares compounds with NPR1 antag; HEK293 GloSensor cGMP, SNP-stimulated, luminescence; Potency, µM (highest dose often 57.6 µM), without a hit: at the top dose activity change, negative = inhibition, hits mostly inhibitors; 69% of 1,400 active; AID 1347051; calls by dose curve; further: on the % scale 0 is the no-effect control and ±100 the full control effect; nearly all actives have a fitted effect of over 70% in size
Numbers without * were called inactive; i = inactive; ? = inconclusive; . = not tested or not shown; [ ] = dose if it differs, or a comment. Most compounds without a hit are left out; they make up all but 10% or so of the library. Unless noted, the call rests on the fitted dose curve; in most records, active means well fitted curve in the direction sought with a large enough effect; inconclusive means small, poorly fitted or top-dose-only effect, or another doubt; inactive means no such curve, though single readings can be large; an effect the other way counts as inactive or inconclusive. Potency means the concentration at half of the fitted maximal effect.

SMILES	NPR1 antag	3T3 cytotox	GPT2 inhibitor	FLuc inh	HEK cytotox	NPR1 antag cnf	NPR2 antag	FLuc counter	GloSensor cGMP
O=C(NCCCc1ccccc1)c1ccc2nnc(-c3ccc(C(F)(F)F)cc3)n2c1	.	?	-13%	.	?	.	.	.	.
Cc1ccc2c(c1)c(C(=O)N1CCC3(CCNC(=O)CC3)CC1)nn2C	5%	-4%	0%	i	?	.	.	.	.
O=C(NCCc1ccccc1F)C1CCCN(c2ccnc3ccnn23)C1 (stereo not drawn)	.	-26%	4%	.	?	.	.	.	.
O=C(CC1CCCCC1)N1CCC(c2noc(COc3ccc(F)cc3)n2)CC1	7.1µM*	?	-11%	i	?	12µM*	14µM*	-7%	14µM*
O=C(CCCc1ccccc1)N1CCC2(CC1)CC(Cc1nc(-c3cccnc3)no1)CCO2 (stereo not drawn)	16µM*	?	-6%	i	35µM*	22µM*	19µM*	2%	19µM*
Cc1ccc(C2Cn3nnc(C(=O)N4CCN(C(=O)c5cccc(Cl)c5)CC4)c3CO2)cc1 (stereo not drawn)	?	?	i	i	32µM*	15µM*	22µM*	2%	14µM*
Cc1ccccc1Oc1ncccc1CNC(=O)c1ccc2c(c1)OCO2	-2%	?	i[11.5 µM]	i	-11%	.	.	.	.
CC1=C[C@@H](CNCc2ccccc2O)[C@H](C(C)C)C[C@H]1Cc1nc2c(C)cccc2[nH]1	?	?	i	i	?	.	.	.	.
Cc1ccc(-c2cnc([C@@H]3COCCN3C3CCC3)[nH]2)cc1	5%[70.6 µM]	2%[138 µM]	i	i	-16%[172 µM]	.	.	.	.
O=C(Nc1ccccc1)c1cc2n(n1)CC(c1ccc(Cl)cc1)OC2 (stereo not drawn)	13µM*	-26%	1%	i	?	?	?	-1%	?
Cc1ccc(C(C)NC(=O)CN2C(=O)C3(CCNCC3)Nc3ccccc32)cc1 (stereo not drawn)	-1%	-1%	-18%	i	-12%	.	.	.	.
CCOc1ccc(C(=O)N2CCC(Cc3nc(-c4ccc(OC)cc4)no3)CC2)cc1OCC	6.3µM*	?	i	i	40µM*	11µM*	15µM*	2%	9.7µM*
COc1ccc(-c2cccc(C(=O)N3CCC(NC(=O)c4ccccc4Cl)CC3)c2)nn1	.	-15%	.	.	?	.	.	.	.
CCc1noc(-c2cccn3c(CNC(=O)c4ccccc4Cl)nnc23)n1	-18%	?	i	i	-17%	.	.	.	.
CCCc1ccc(S(=O)(=O)N(C)CC2CCOCC2)cc1	?	?	i	i	?	24µM*	?	3%	19µM*
CC(=O)N1CCc2cc(S(=O)(=O)CCC(=O)N3CCC(CCOc4ccccc4)C3)ccc21 (stereo not drawn)	10µM*	-20%	i	i	-17%	27µM*	?	3%	?
CC1=C[C@@H](CN2CCN(CCO)CC2)[C@H](C(C)C)C[C@H]1Cc1nnc(-c2ccc([N+](=O)[O-])cc2)o1	-3%	?	-2%	i	?	.	.	.	.
O=C(c1cccc(Cl)c1)N1CCCC(n2cc(-c3nc(-c4ccccc4)no3)nn2)C1 (stereo not drawn)	16µM*	?	-5%	?	?	27µM*	27µM*	-29%	27µM*
COc1ccc(NC(=O)CCc2ccnc(N3CCCC3)c2)c(OC)c1	-5%	-24%	i	i	-16%	.	.	.	.
O=C(c1ccc(C(F)(F)F)cc1)N1CCC2(CNc3ccccc3[S+](=O)([O-])N2)C1 (stereo not drawn)	?	?	i	i	?	22µM*	?	-2%	17µM*
Cc1cc(C(=O)N2C[C@H](C(N)=O)[C@H]3c4ccccc4N(CC4CC4)C(=O)[C@]32C)c(C)o1	.	-28%[46.1 µM]	i	.	?	.	.	.	.
COc1ccc(-c2cc(-c3cnn(C)c3)cn3cncc23)cn1	-13%[70.6 µM]	?	-22%[88.5 µM]	i	?	.	.	.	.
CC(C)c1noc(-c2cn(C3CCN(C(=O)c4cccc(Br)c4)C3)nn2)n1 (stereo not drawn)	11µM*	-29%	-13%	i	?	19µM*	22µM*	2%	22µM*
Cc1nnc(-c2cc(-c3ccc(CO)cc3)ccn2)n1Cc1ccccc1	2%[70.6 µM]	?	2%[88.5 µM]	i	?	.	.	.	.
COc1ccc(OC)c(NC(=O)Cn2c(N3CCC(C)CC3)nc(C)cc2=O)c1	13µM*	?	3%	i	?	22µM*	22µM*	4%	24µM*
SMILES	NPR1 antag	3T3 cytotox	GPT2 inhibitor	FLuc inh	HEK cytotox	NPR1 antag cnf	NPR2 antag	FLuc counter	GloSensor cGMP
O=C(CCn1ccn2nc3c(c2c1=O)CCCC3)Nc1ccc(F)cc1	-6%	i	5%	i	-20%	.	.	.	.
CC(CCc1ccco1)NC(=O)CN1CCCc2nc(-c3ccccc3)ncc2C1=O (stereo not drawn)	?	?	i	i	?	?	?	2%	?
O=C(Nc1ccc2cn[nH]c2c1)c1ccc2c(c1)OCCN(c1ccccc1)C2	?	40µM*	-9%[88.5 µM]	i	45µM*	35µM*	?	-18%[86.2 µM]	35µM*
CCCC(=O)NC1CCN(c2ccnc3ccnn23)CC1	.	-8%[138 µM]	-7%[88.5 µM]	.	i	.	.	.	.
Cc1cc(C)cc(-c2ccc(CN3CCCC3C(=O)NCC(F)(F)F)cc2)c1 (stereo not drawn)	.	?	i	.	?	.	.	.	.
Cc1nn2c(c1-c1ccccc1OCc1ccccc1)N(C(=O)CN1CCOCC1)CCC2	-19%	?	0%	i	-5%	.	.	.	.
CN(C)C(=O)N1C2CCC1CN(c1ccc(C(F)(F)F)cc1)C2	.	?	-2%	.	?	24µM*	19µM*	1%	15µM*
